The values that follow come from PubChem BioAssay (EPA / NIEHS).

A short description of assay [1]: ATG_M_61_XSP1: Attagene TRANS-FACTORIAL Multi-Species (XSP1) HepG2 Assay for M61 Transcription Factor (Internal Marker) (AID 2283797). In outline: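 Background-control readout: reporter transcripts measured by RT-PCR and capillary electrophoresis 24 h after dosing transiently transfected HepG2 multi-reporter cells, with 3 nM 6-alpha-fluorotestosterone present. Fitted in the positive direction relative to DMSO.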

Assay [2] concerns zebrafish Peroxisome Proliferator-activated Receptor gamma (PPARg), gene 557037. Briefly: ATG_zfPPARg_XSP1: Attagene TRANS-FACTORIAL Multi-Species (XSP1) HepG2 Assay for zebrafish Peroxisome Proliferator-activated Receptor gamma (PPARg) (AID 2283801). The essentials:
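Trans-activation readout of chimeric zebrafish PPARg–GAL4 in transiently transfected human HepG2 cells, 24 h chemical exposure (medium includes 3 nM 6-alpha-fluorotestosterone). Reporter transcripts measured by RT-PCR and capillary electrophoresis, fitted as gain over DMSO.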

For assay [3], the target named is Nuclear receptor subfamily 1 group I member 2 (Mus musculus) (UniProt O54915). The experiment in a line: ATG_mPXR_XSP1: Attagene TRANS-FACTORIAL Multi-Species (XSP1) HepG2 Assay for mouse Pregnane X Receptor (PXR) (AID 2283803). The essentials: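 Transiently transfected HepG2 cells expressing a receptor-Gal4 chimera drive a GAL4-UAS reporter; 3 nM 6-alpha-fluorotestosterone included. Reporter mRNA read 24 h post-dose by RT-PCR and capillary electrophoresis; gain of signal relative to DMSO.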

In assay [4] the target is human Thyroid hormone Receptor alpha (TRa), THRA (gene 7067) (UniProt P10827). Briefly: ATG_hTRa_XSP1: Attagene TRANS-FACTORIAL Multi-Species (XSP1) HepG2 Assay for human Thyroid hormone Receptor alpha (TRa) (AID 2283805). In outline: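 Reporter transcripts from the human TRa-Gal4 TRANS unit quantified by RT-PCR, fluorescent labeling and capillary electrophoresis after 24 hours of chemical exposure in transfected HepG2 cells; medium contains 3 nM 6-alpha-fluorotestosterone. Positive direction fit against DMSO.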

Assay [5] addresses zebrafish Thyroid Hormone Receptor alpha (TRa), thraa (gene 30670) (UniProt Q98867). The experiment in a line: ATG_zfTRa_XSP1: Attagene TRANS-FACTORIAL Multi-Species (XSP1) HepG2 Assay for zebrafish Thyroid Hormone Receptor alpha (TRa) (AID 2283807). The essentials: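 Reporter transcripts driven by a chimeric zebrafish TRa–Gal4 protein were measured by RT-PCR with fluorescent labelling and capillary electrophoresis. These came from transiently transfected HepG2 cells after 24 h chemical exposure, with 3 nM 6-alpha-fluorotestosterone added; baseline was DMSO.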

The target of assay [6] is human Thyroid hormone Receptor beta (TRb), THRB (gene 7068) (UniProt P10828). Briefly: ATG_hTRb_XSP1: Attagene TRANS-FACTORIAL Multi-Species (XSP1) HepG2 Assay for human Thyroid hormone Receptor beta (TRb) (AID 2283808). In outline: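 Readout is reporter mRNA induction measured by RT-PCR, fluorescent labelling and capillary electrophoresis, fitted upward relative to DMSO. Transiently transfected human HepG2 cells expressing NR-Gal4 chimeras were dosed for 24 h, medium containing 3 nM 6-alpha-fluorotestosterone.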

The nature of assay [7]: ATG_XTT_Cytotoxicity_XSP1: Cytotoxicity Assessment in the Attagene TRANS-FACTORIAL Multi-Species (XSP1) HepG2 Assay (AID 2283810). In outline:
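XTT viability readout taken at 24 hours post-dosing in HepG2 liver cells co-treated with 3 nM 6-alpha-fluorotestosterone. Signal loss relative to DMSO controls reflects cytotoxicity.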

Assay [8] relates to turtle Estrogen Receptor (ERa), gene 101933533. The experiment in a line: ATG_trERa_XSP2: Attagene TRANS-FACTORIAL Multi-Species (XSP2) HepG2 Assay for turtle Estrogen Receptor (ERa) (AID 2283812).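 Further: actives raise reporter signal above DMSO so AC50 reflects agonist activity.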 The essentials:
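Readout is reporter mRNA quantified by RT-PCR with capillary electrophoresis after 24 h compound exposure, increase relative to DMSO. Uses transiently transfected human HepG2 liver cells carrying a chimeric turtle ERa-Gal4 receptor driving GAL4-UAS reporters.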

Assay [9] deals with GAL4 Transcription Factor (Internal Marker), GAL4 (gene 855828) (UniProt P04386). The experiment in a line: ATG_GAL4_XSP2: Attagene TRANS-FACTORIAL Multi-Species (XSP2) HepG2 Assay for GAL4 Transcription Factor (Internal Marker) (AID 2283814).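 Further: GAL4 reporter mRNA background control in MRTU transfected cells not a receptor target.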 The essentials:
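Background-control readout: gain-of-signal fitted against DMSO. After 24 h exposure of transfected HepG2 (MRTU, GAL4-UAS reporters; 3 nM 6-alpha-fluorotestosterone, 1.5 nM norgestrel present), transcripts quantified by RT-PCR and capillary electrophoresis fluorescence.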

Assay [10] concerns turtle Androgen Receptor (AR), gene 101947425. Briefly: ATG_trAR_XSP2: Attagene TRANS-FACTORIAL Multi-Species (XSP2) HepG2 Assay for turtle Androgen Receptor (AR) (AID 2283815).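 Further: potency for gain of reporter signal meaning activation above DMSO baseline.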 The essentials:
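Reporter transcripts were quantified via RT-PCR and capillary electrophoresis and fitted upward against DMSO. Transiently transfected human HepG2 cells carrying NR-Gal4 chimeras were exposed 24 h, with 3 nM 6-alpha-fluorotestosterone plus 1.5 nM norgestrel added.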

Assay [11] addresses zebrafish Estrogen Receptor (ER1), esr1 (gene 259252) (UniProt P57717). The experiment in a line: ATG_zfER1_XSP2: Attagene TRANS-FACTORIAL Multi-Species (XSP2) HepG2 Assay for zebrafish Estrogen Receptor (ER1) (AID 2283816). In outline:
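After 24 h compound exposure, RNA from transfected HepG2 cells was reverse-transcribed and reporter transcripts resolved by capillary electrophoresis. The TRANS format reads exogenous zebrafish ER1-Gal4 chimera activity on GAL4-UAS elements; gain of signal against DMSO.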

For assay [12], the target named is chicken Estrogen Receptor (ERa), ESR1 (gene 396099) (UniProt P06212). The experiment in a line: ATG_chERa_XSP2: Attagene TRANS-FACTORIAL Multi-Species (XSP2) HepG2 Assay for chicken Estrogen Receptor (ERa) (AID 2283817).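 Further: actives raise reporter signal above DMSO so AC50 reflects ER activation.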 The essentials:
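Reporter mRNA induction read by RT-PCR, fluorescent labelling and capillary electrophoresis after 24 h exposure; positive-direction fit against DMSO baseline. HepG2 cells transfected with multiplexed GAL4-UAS units including chicken ERa chimera; medium contained 3 nM 6-alpha-fluorotestosterone plus 1.5 nM norgestrel.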

Assay [13] relates to zebrafish Estrogen Receptor (ER2a), gene 317734. The experiment in a line: ATG_zfER2a_XSP2: Attagene TRANS-FACTORIAL Multi-Species (XSP2) HepG2 Assay for zebrafish Estrogen Receptor (ER2a) (AID 2283818).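 Further: hits raise reporter mRNA so AC50 reflects activation of zebrafish ER2a.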 The essentials:
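Multiplexed trans-reporter readout: RT-PCR then capillary electrophoresis of reporter transcripts after 24 h compound treatment. Human HepG2 carries transfected zebrafish ER2a-Gal4 chimera; 3 nM 6-alpha-fluorotestosterone plus 1.5 nM norgestrel present. Induction scored against DMSO.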

Assay [14] concerns chicken Androgen Receptor (AR), gene 422165. Briefly: ATG_chAR_XSP2: Attagene TRANS-FACTORIAL Multi-Species (XSP2) HepG2 Assay for chicken Androgen Receptor (AR) (AID 2283819).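 Further: hits raise reporter mRNA above DMSO so potency is for activation.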 The essentials:
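Readout is reporter mRNA induction via RT-PCR/capillary electrophoresis after 24 h chemical exposure, positive direction relative to DMSO. Transiently transfected HepG2 express chimeric chicken AR–GAL4; AR stimulated by 3 nM 6-alpha-fluorotestosterone and 1.5 nM norgestrel.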

For assay [15], the system named is frog Estrogen Receptor (ER), gene 398734. Briefly: ATG_frER1_XSP2: Attagene TRANS-FACTORIAL Multi-Species (XSP2) HepG2 Assay for frog Estrogen Receptor (ER) (AID 2283821).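 Further: hits raise reporter mRNA above DMSO baseline so potency means agonist or activator.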 The essentials: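 HepG2 cells transiently transfected with multiplexed GAL4-UAS reporter units expressing chimeric NR-Gal4 proteins (TRANS format) were dosed for 24 h. Reporter mRNA was quantified by RT-PCR, FAM primer extension, HpaI digestion and capillary electrophoresis; gain of signal relative to DMSO.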

Assay [16] is described as follows: ATG_M_19_XSP2: Attagene TRANS-FACTORIAL Multi-Species (XSP2) HepG2 Assay for M32 Transcription Factor (Internal Marker) (AID 2283822). In outline:
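Internal background marker in a multi-species nuclear receptor TRANS panel: transfected HepG2 cells exposed 24 h, with 3 nM 6-alpha-fluorotestosterone and 1.5 nM norgestrel present. Readout is RT-PCR of reporter transcripts resolved by capillary electrophoresis, gain-of-signal versus DMSO.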

The test system of assay [17] is zebrafish Estrogen Receptor (ER2b), gene 317733. Briefly: ATG_zfER2b_XSP2: Attagene TRANS-FACTORIAL Multi-Species (XSP2) HepG2 Assay for zebrafish Estrogen Receptor (ER2b) (AID 2283823).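 Further: fitted upward as reporter gain over DMSO so potency reflects activation.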 The essentials:
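Transfect HepG2 with GAL4-UAS reporter constructs; dose chemicals, 24 h; isolate RNA, RT-PCR, FAM-label, HpaI digest; capillary electrophoresis. Gain-of-signal vs DMSO.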

Assay [18] can be described thus: ATG_M_06_XSP2: Attagene TRANS-FACTORIAL Multi-Species (XSP2) HepG2 Assay for M06 Transcription Factor (Internal Marker) (AID 2283811).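 Further: hits are increases in signal above the DMSO baseline.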 In outline: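 Internal-marker reporter transcript, quantified by RT-PCR, 6-FAM labelling, HpaI digestion and capillary electrophoresis, 24 hours after dosing transfected HepG2 cells with 3 nM 6-alpha-fluorotestosterone and 1.5 nM norgestrel present; DMSO baseline.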

Assay [19] concerns frog Androgen Receptor (AR), gene 399456. Briefly: ATG_frAR_XSP2: Attagene TRANS-FACTORIAL Multi-Species (XSP2) HepG2 Assay for frog Androgen Receptor (AR) (AID 2283824).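 Further: reporter mRNA from GAL4-UAS units driven by Xenopus AR-Gal4 chimera; actives raise reporter signal above DMSO so AC50 reflects agonist-like induction.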 In outline:
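Reporter transcript induction, read by RT-PCR with fluorescent capillary electrophoresis, in human liver HepG2 cells carrying an exogenous Xenopus AR-Gal4 fusion and GAL4-driven reporters; chemical exposure 24 hours, activity scored upward against DMSO controls.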

Assay [20] has as its target Estrogen receptor beta (Homo sapiens) (UniProt Q92731). The experiment in a line: ATG_hERb_XSP2: Attagene TRANS-FACTORIAL Multi-Species (XSP2) HepG2 Assay for human Estrogen Receptor (ERb) (AID 2283813).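 Further: actives raise reporter mRNA above DMSO so AC50 reflects agonist induction.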 In outline:
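Transient TRANS reporter system in HepG2: after 24 h of chemical, RNA is reverse-transcribed, reporter cDNA amplified, FAM-labelled and sized by capillary electrophoresis. Induction of the human ERb-Gal4 reporter is measured relative to DMSO.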

Molecules are shown by their SMILES. Values joined by “and” are separate entries in the source; they are usually repeats but may differ in a detail not shown here. Identical values can stand only once. Records with an inconclusive call do not appear. The source holds several records for some structures; these can differ, active in one and inactive in another. Active and inactive are the calls of the source. How the source made its calls: active means hit-call score of the fitted dose curve at least 0.9, where 1 is the maximum; inconclusive means response in the unintended direction; inactive means score below 0.9.

zebrafish Estrogen Receptor (ER1), esr1 (gene 259252), sequence (P57717 whole entry, looked up, the tested form may be a part): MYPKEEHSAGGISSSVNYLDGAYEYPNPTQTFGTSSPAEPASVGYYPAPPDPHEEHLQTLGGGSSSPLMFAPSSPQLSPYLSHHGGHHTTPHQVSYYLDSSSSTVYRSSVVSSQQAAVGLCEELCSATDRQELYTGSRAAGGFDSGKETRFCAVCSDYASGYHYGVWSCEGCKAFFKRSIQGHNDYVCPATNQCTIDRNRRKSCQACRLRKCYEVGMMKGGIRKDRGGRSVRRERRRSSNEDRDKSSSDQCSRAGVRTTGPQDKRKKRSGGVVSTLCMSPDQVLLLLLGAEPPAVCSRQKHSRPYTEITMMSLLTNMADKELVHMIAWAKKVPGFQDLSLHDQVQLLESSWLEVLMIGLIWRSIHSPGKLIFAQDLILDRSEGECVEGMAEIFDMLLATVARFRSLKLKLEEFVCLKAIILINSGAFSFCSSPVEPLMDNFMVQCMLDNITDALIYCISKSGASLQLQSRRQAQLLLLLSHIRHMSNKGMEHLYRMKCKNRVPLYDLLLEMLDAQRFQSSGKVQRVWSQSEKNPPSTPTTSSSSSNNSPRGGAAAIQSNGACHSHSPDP
chicken Estrogen Receptor (ERa), ESR1 (gene 396099), sequence (P06212 whole entry, looked up, the tested form may be a part): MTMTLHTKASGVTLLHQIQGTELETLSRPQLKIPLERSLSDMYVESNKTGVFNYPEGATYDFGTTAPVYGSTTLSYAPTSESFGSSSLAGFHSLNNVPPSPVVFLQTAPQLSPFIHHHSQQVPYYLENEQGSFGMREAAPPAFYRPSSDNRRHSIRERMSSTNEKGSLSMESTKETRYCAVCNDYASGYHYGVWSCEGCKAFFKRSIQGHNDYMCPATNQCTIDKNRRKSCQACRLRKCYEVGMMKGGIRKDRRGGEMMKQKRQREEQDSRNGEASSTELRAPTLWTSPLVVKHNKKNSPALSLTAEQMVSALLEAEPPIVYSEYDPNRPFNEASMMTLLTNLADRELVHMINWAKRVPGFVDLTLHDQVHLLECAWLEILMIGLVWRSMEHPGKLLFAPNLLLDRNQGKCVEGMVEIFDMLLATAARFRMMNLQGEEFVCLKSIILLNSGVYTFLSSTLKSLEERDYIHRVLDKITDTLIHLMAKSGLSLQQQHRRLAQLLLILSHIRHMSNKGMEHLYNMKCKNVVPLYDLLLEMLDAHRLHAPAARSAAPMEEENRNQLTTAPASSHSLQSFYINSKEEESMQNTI
Estrogen receptor beta (Homo sapiens), sequence (Q92731 whole entry, looked up, the tested form may be a part): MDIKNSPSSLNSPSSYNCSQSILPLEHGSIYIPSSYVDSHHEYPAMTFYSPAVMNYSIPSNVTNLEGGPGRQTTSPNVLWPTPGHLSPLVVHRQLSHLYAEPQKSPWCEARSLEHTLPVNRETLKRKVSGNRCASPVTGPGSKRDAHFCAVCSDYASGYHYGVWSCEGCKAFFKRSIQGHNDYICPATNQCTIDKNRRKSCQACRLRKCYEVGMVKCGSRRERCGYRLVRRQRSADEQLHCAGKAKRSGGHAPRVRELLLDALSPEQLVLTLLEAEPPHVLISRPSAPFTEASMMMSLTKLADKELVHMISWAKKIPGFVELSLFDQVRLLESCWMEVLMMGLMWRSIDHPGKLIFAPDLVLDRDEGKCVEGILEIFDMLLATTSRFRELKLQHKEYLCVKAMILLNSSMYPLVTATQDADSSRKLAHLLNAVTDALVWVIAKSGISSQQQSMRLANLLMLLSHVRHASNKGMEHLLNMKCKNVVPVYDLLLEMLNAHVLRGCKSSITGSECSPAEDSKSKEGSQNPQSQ
GAL4 Transcription Factor (Internal Marker), GAL4 (gene 855828), sequence (P04386 whole entry, looked up, the tested form may be a part): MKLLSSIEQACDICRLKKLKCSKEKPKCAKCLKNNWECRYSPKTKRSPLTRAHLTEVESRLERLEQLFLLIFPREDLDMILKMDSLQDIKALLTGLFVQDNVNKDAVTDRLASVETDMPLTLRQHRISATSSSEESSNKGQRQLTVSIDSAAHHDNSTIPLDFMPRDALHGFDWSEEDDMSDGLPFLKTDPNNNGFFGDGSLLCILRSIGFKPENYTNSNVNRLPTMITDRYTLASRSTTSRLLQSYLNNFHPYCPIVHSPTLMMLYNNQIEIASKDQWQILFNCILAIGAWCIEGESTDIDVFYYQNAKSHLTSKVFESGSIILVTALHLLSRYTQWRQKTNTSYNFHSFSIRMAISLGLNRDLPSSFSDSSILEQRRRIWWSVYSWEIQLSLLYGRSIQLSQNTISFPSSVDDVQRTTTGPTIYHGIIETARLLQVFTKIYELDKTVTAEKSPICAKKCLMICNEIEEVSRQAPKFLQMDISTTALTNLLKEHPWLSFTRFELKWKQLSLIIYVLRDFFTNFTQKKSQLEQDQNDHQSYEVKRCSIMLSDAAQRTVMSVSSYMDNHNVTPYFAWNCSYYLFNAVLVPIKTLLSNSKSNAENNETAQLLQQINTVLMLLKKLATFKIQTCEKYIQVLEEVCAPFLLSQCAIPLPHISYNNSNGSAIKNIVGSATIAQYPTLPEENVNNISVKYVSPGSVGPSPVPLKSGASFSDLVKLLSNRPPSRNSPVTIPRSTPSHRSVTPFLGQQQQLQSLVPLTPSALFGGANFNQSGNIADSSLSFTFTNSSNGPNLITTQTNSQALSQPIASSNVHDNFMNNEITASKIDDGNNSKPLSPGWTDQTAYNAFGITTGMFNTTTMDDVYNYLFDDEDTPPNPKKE
human Thyroid hormone Receptor beta (TRb), THRB (gene 7068), sequence (P10828 whole entry, looked up, the tested form may be a part): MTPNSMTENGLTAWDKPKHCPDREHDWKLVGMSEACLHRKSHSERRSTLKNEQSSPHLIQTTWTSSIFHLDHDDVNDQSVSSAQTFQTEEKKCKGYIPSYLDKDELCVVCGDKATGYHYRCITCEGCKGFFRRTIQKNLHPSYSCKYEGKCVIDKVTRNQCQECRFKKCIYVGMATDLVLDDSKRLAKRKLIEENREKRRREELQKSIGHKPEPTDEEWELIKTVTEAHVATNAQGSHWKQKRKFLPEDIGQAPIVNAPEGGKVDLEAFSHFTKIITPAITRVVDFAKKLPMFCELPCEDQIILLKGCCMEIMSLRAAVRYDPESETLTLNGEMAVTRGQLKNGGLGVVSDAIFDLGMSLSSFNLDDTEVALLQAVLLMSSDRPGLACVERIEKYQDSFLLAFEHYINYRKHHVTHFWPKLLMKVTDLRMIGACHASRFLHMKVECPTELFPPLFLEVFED
human Thyroid hormone Receptor alpha (TRa), THRA (gene 7067), sequence (P10827 whole entry, looked up, the tested form may be a part): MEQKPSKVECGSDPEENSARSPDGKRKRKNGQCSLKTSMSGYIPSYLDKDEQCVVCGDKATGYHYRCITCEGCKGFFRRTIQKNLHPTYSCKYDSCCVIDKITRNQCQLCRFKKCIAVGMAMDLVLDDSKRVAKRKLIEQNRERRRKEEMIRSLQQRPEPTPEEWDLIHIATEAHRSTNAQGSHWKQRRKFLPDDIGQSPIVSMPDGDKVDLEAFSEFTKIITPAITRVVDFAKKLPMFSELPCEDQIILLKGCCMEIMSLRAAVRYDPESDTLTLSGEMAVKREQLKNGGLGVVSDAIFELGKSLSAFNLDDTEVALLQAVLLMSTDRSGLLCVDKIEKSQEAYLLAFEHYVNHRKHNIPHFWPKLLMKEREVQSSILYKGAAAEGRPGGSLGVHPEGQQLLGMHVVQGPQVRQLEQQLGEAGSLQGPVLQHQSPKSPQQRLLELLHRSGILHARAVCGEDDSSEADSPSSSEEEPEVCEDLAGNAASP
zebrafish Thyroid Hormone Receptor alpha (TRa), thraa (gene 30670), sequence (Q98867 whole entry, looked up, the tested form may be a part): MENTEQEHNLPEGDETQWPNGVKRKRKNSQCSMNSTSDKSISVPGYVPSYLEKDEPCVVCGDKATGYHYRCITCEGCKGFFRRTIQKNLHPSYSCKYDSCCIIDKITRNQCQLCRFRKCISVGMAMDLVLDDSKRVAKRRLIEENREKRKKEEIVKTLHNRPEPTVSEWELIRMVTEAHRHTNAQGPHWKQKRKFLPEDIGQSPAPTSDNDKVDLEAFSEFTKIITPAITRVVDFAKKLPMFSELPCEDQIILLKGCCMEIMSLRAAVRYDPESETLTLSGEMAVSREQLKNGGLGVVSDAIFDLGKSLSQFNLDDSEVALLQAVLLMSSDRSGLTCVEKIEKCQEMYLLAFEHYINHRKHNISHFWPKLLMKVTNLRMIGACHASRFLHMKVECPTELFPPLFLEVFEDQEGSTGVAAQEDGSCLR
Nuclear receptor subfamily 1 group I member 2 (Mus musculus), sequence (O54915 whole entry, looked up, the tested form may be a part): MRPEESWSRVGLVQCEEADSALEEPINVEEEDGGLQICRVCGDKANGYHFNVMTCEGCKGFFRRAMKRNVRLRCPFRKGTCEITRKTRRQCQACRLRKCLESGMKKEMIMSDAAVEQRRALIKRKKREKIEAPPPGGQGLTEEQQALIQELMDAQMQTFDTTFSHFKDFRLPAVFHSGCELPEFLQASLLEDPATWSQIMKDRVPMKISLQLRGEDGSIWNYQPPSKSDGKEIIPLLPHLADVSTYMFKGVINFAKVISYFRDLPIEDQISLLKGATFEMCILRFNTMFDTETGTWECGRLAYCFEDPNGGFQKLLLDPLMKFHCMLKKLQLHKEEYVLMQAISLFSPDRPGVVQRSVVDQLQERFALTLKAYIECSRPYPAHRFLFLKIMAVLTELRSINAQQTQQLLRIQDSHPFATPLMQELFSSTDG

As usually defined, the AC50 is the concentration at which the activity in the assay is half-maximal. Regarding `CCCCC(CC)COC(=O)c1ccc(O)cc1` (centres undefined), the molecule was called inactive in assay [1], in assay [2], in assay [3], in assay [4], in assay [5] and in assay [6]. The outcome in assay [9] and in assay [16] was inactive. For the same molecule, the AC50 is 63.8 µM (active) in assay [7]; 25.3 µM (active) in assay [8]; 53.2 µM (active) in assay [10]; 52.2 µM (active) in [11]; 6.15 µM (active) in assay [12]; 33.4 µM (active) in [13]. The concentration at half-maximal activity (AC50) was 51.9 µM (active) in assay [14], 49.9 µM (active) in [15] and 16.3 µM (active) in assay [17].
As for `O=c1c(O)c(-c2ccc(O)cc2)oc2cc(O)cc(O)c12`, the call in assay [18] was inactive. Further, the concentration at half-maximal activity (AC50) in assay [8] is 2.27 µM (active) and 1.08 µM (active); in [10] it was 3.01 µM (active) and 1.32 µM (active); in assay [11], 1.68 µM (active) and 954 nM (active); in [12] it was 3 µM (active) and 1.53 µM (active); in assay [13] it was 1.61 µM (active) and 981 nM (active); in assay [14] it was 3.26 µM (active) and 1.35 µM (active). The AC50 in assay [15] was 2.48 µM (active) and 1.49 µM (active); in assay [17] it was 2.83 µM (active) and 1.85 µM (active); in assay [19], 2.89 µM (active) and 1.82 µM (active).
Consider `Cc1cc(=O)oc2cc(N(C)C)ccc12`, for which the molecule was classed as inactive in assay [18], in assay [8], in [20], in assay [9], in assay [11] and in [12]. Besides, in [13], the result was inactive. Further, the half-maximal activity concentration (AC50) in assay [8] was 49.9 µM (active); in [12], 31.4 µM (active); in assay [13], 100 µM (active); in assay [15], 19.2 µM (active) and 27.6 µM (active); in [17], 77.1 µM (active) and 100 µM (active).
